TEAD-YAP inh = TEAD-YAP interaction inhibition, primary screen, TEAD-YAP interaction inhibitor project, luminescence, HEK-TIYL cells; TEAD-Gal4/YAP UAS-luciferase luminescence; inhibition, % at 9.12 µM; 640,000 compounds, 1.4% hits; in the data active = inhibition above about 32%;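 note: 0% = median of test compound wells and 100% = reference inhibitor wells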
MITF inh = MITF inhibitors, primary screen, biochemical, AlphaScreen, human. AlphaScreen MITF homodimerization, bead proximity signal. inhibition, % at 2.6 µM. 650,000 compounds, 0.91% hits. AID 1259374, 2018; in the data active = inhibition above about 50%;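 note: 0% = vehicle wells with protein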
FBW7 act = FBW7 E3 ligase activators, primary screen, biochemical, AlphaScreen, human; F-box/WD repeat-containing protein 7 (Homo sapiens), Q969H0; AlphaScreen FBW7–phospho-cyclin E peptide binding, activator screen; normalized activity (activation), % at 26.1 µM; 650,000 compounds, 0.13% hits; AID 1259310, 2017; in the data active = normalized activity above about 1.9%;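 note: purified mutant Fbw7 with reduced substrate affinity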
GPR151 ag = activators of human GPR151, primary screen, cell-based, PathHunter beta-arrestin, luminescence. G-protein coupled receptor 151 (Homo sapiens), Q8TDV0. PathHunter beta-arrestin GPR151 cells. activation, % at 11.2 µM. 650,000 compounds, 1% hits. AID 1508602, 2020; in the data active = activation above about 4.9%;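 note: 0% = median of compound wells and 100% = cells with positive control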
GPR151 confirm = GPR151 activators, triplicate retest, confirmation, cell-based, PathHunter beta-arrestin, luminescence. activation, % at 11.2 µM. 6,700 tested, under 10 active. AID 1508609, 2020. shares compounds with GPR151 ag. GPR151 PathHunter beta-arrestin cells, 90 min; % of EA-reagent control over plate median;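 active = mean percent activation across replicates above the confirmation screen cutoff of 4.91%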
GPR119 counter = GPR119 activators in beta-arrestin cells, counter-screen for GPR151 activator project, cell-based, PathHunter beta-arrestin, luminescence, triplicate; shares compounds with GPR151 ag; 90 min; 0 = compound-well median, 100 = enzyme-acceptor control; activation, % at 11.2 µM; 6,700 compounds, 0.3% hits;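 active = mean percent activation in the counterscreen above 29.09%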;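 note: counterscreen on off-target GPR119 to flag nonselective hits from the GPR151 activator screen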
Target sequence (Q8TDV5 whole entry, looked up): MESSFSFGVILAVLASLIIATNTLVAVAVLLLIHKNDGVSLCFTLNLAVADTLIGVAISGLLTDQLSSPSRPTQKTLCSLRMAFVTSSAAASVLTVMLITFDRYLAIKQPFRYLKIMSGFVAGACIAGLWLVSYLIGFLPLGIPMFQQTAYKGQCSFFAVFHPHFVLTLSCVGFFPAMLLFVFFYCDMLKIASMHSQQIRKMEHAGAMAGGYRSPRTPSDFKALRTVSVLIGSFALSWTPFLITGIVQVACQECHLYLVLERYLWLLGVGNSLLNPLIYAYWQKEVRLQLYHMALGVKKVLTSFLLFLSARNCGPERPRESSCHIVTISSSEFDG
Active calls of the source: *; ! = not confirmed by another sample. Sampled rows, rich in hits. Any-hit rate of the full collection: about 3.5%.

For CC(=O)CC(O)(c1ccccc1)C(F)(F)C(F)F (centres undefined) the results were TEAD-YAP inh -14.5, MITF inh 4.6, FBW7 act -0.1 and GPR151 ag 1.2.
For CC(C)=CCCC(C)CN1CCc2nnc(CNC(=O)c3ccccn3)n2CC1 (centres undefined) the results were TEAD-YAP inh 1.8, MITF inh 8.0, FBW7 act -0.1, GPR151 ag 6.8*, GPR151 confirm 1.0 and GPR119 counter 8.0.
Screening CN1CCCc2cc(C(CN)N3CCCCC3)ccc21 (centres undefined) returned TEAD-YAP inh 12.2, MITF inh 23.8, FBW7 act -0.2, GPR151 ag 6.7*, GPR151 confirm 0.1 and GPR119 counter -8.6.
`Cc1cc(C=O)c(C)n1NC(=O)c1ccccc1` gave TEAD-YAP inh -4.6, MITF inh 9.6, FBW7 act -0.1 and GPR151 ag -0.7.
For CC1CCN(C(=O)c2ccc([N+](=O)[O-])cc2Cl)CC1 the results were TEAD-YAP inh -1.8, MITF inh 6.1, FBW7 act 0.2 and GPR151 ag -1.0.
For Cc1ccc(C(C)CCN2CCC3(CCC(CNC(=O)C(C)C)O3)CC2)o1 (centres undefined) the results were TEAD-YAP inh -11.8, MITF inh -4.4, FBW7 act -0.1, GPR151 ag 7.8*, GPR151 confirm 0.2 and GPR119 counter 0.2.
`CCN(CC)C(=O)C1CCCN(c2ccc([N+](=O)[O-])cc2S(=O)(=O)N2CCCC2)C1` (centres undefined) gave TEAD-YAP inh -16.8, MITF inh -3.5, FBW7 act 0.1, GPR151 ag 7.0*, GPR151 confirm 0.2 and GPR119 counter 14.5.
`c1ccc(-c2csc3ncnc(NCc4ccccn4)c23)cc1` gave TEAD-YAP inh 13.1, MITF inh -2.2, FBW7 act 0.2 and GPR151 ag -0.4.
c1ccc(CN2CCC(N3CCN(Cc4ccccc4)CC3)CC2)cc1 was read as TEAD-YAP inh 2.0, MITF inh 23.8, FBW7 act 0.2 and GPR151 ag -0.5.
Screening NC(=O)c1cccc(N)c1 returned TEAD-YAP inh -8.9, MITF inh -6.7, FBW7 act 0.1, GPR151 ag 6.2*!, GPR151 confirm 0.0 and GPR119 counter 0.7.
Screening Cc1cc(C(=O)N(CC#N)CC#N)ccc1[N+](=O)[O-] returned TEAD-YAP inh -8.2, MITF inh -5.8, FBW7 act 0.4, GPR151 ag 7.7*, GPR151 confirm 0.4 and GPR119 counter 5.5.
For Cc1cc2ccccc2n1CC(O)CN1CCOCC1 (centres undefined) the results were TEAD-YAP inh 5.7, MITF inh 11.8, FBW7 act 0.3 and GPR151 ag -0.6.
`CCc1cccc(NC(=O)/C=C/C(=O)O)c1` gave TEAD-YAP inh -1.1, MITF inh -4.8, FBW7 act 0.1, GPR151 ag 5.2*, GPR151 confirm -0.2 and GPR119 counter -4.6.
Screening CCCN(CCO)Cc1ccc(Cl)c(Cl)c1 returned TEAD-YAP inh 7.2, MITF inh 15.9, FBW7 act -0.1 and GPR151 ag 1.8.
For Cc1nonc1N=NN(Cc1ccc([N+](=O)[O-])cc1)c1nonc1C the results were TEAD-YAP inh 8.4, MITF inh 9.4, FBW7 act -0.1, GPR151 ag 7.4*, GPR151 confirm 0.4 and GPR119 counter -4.6.
COc1ccccc1Cn1nccc1N was read as TEAD-YAP inh 1.8, MITF inh 8.2, FBW7 act 0.3 and GPR151 ag 1.6.
CC(C)N1CCN(Cc2cccc(OCCO)c2)CC1CCO (centres undefined) was read as TEAD-YAP inh -0.3, MITF inh -10.2, FBW7 act 0.1 and GPR151 ag -0.6.
Screening Cc1ccc(C(=O)ON2C(=O)c3ccccc3C2=O)cc1C returned TEAD-YAP inh -4.7, MITF inh 10.4, FBW7 act 0.1, GPR151 ag 7.6*, GPR151 confirm -0.3 and GPR119 counter 14.7.
Screening CN1C(=O)CC(Nc2ccc(N(C)C)cc2)C1=O (centres undefined) returned TEAD-YAP inh 8.9, MITF inh 28.6, FBW7 act -0.2, GPR151 ag 7.3*, GPR151 confirm -0.5 and GPR119 counter 8.1.
For Cn1ccsc1=NC(=O)C1COc2ccccc2O1 (centres undefined) the results were TEAD-YAP inh -17.0, MITF inh 5.3, FBW7 act 0.0 and GPR151 ag -4.6.
O=C(Nc1nc(-c2ccc(I)cc2)cs1)C1CC1 was read as TEAD-YAP inh -40.9, MITF inh 12.8, FBW7 act 0.0, GPR151 ag 5.9*, GPR151 confirm 0.4 and GPR119 counter 8.8.
COc1ccc(-n2c(O)c(C=NCc3ccc(F)cc3)c(=O)[nH]c2=O)cc1 was read as TEAD-YAP inh 5.1, MITF inh 18.4, FBW7 act 0.1, GPR151 ag 7.1*, GPR151 confirm -1.2 and GPR119 counter -5.4.
Screening O=C(CSCc1ccccn1)Nc1ccc2ccccc2c1 returned TEAD-YAP inh -39.6, MITF inh -7.6, FBW7 act -0.1, GPR151 ag 7.5*, GPR151 confirm 0.3 and GPR119 counter 9.3.
Screening CCNC(=O)N1CCCC2(C1)NCCc1c2[nH]c2ccccc12 (centres undefined) returned TEAD-YAP inh 6.7, MITF inh -3.9, FBW7 act -0.2 and GPR151 ag 2.5.
`COC(=O)c1ccc(C2NC(=O)NC(O)(C(F)(F)F)C2C(=O)c2ccc(F)cc2)cc1` (centres undefined) gave TEAD-YAP inh -3.2, MITF inh -7.3, FBW7 act 0.0, GPR151 ag 6.2*, GPR151 confirm 0.6 and GPR119 counter 1.6.
For c1cncc(CSc2ccc(-c3cccnc3)nn2)c1 the results were TEAD-YAP inh -18.6, MITF inh 4.3, FBW7 act 0.3, GPR151 ag 7.0*, GPR151 confirm 1.3 and GPR119 counter 5.7.
`COc1ccccc1CNC(=O)c1ccc(CNc2c(N3CCCC3)c(=O)c2=O)cc1` gave TEAD-YAP inh 4.9, MITF inh 10.1, FBW7 act 0.2, GPR151 ag 4.9*, GPR151 confirm -1.0 and GPR119 counter -12.5.
CCOC(=O)C(C)OC(=O)c1ccc(Cl)c([N+](=O)[O-])c1 (centres undefined) was read as TEAD-YAP inh 2.3, MITF inh 1.2, FBW7 act -0.1 and GPR151 ag -1.0.

Source: PubChem (The Scripps Research Institute Molecular Screening Center)
